LGR2 antag: inhibitors of bursicon-induced LGR2 CRE-luciferase signal, primary screen, cell-based, HEK293, CRE-luciferase reporter, bursicon stimulation. Drosophila bursicon receptor LGR2 (rickets). bursicon-stimulated, 4 h. inhibition, % at 9.99 µM. 0.35% of 380,000 active. AID 720647, 2013;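 active = drop in luminescence signal, shown as inhibition above about 50% in the replicate tests, limit read from the data, passing the limit was not always enough; inconclusive = probably only some replicates passing the limit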;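 note: agonist challenge used bursicon conditioned medium at about half maximal strength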
PAX8 inh HTS: inhibitors of PAX8-driven TPO luciferase reporter, primary screen, RMG-I cells, single concentration; SteadyGlo, 24 h; inhibition, % at 12.6 µM; 1.2% of 360,000 active; AID 652154, 2013;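 active = mean replicate inhibition at least 60% with every replicate also reaching 60%; inconclusive = only one of the two criteria is met; inactive = mean below 60% and not all replicates reaching 60%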;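 note: luciferase light reporting Pax8 driven TPO promoter activity; plate controls were median of neutral control wells for no effect and mitoxantrone controls for full effect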
rRNA inh HTS: reduced GFP signal of wild-type E. coli, primary screen, bacterial rRNA inhibitor project, GFP/RFP fluorescence, OD600, single point; E. coli WT GFP vs humanized-ribosome RFP mutants, 24 h; stronger effect = lower value; DMSO median 0, no signal -100; GFP signal change (wild-type ribosome), % (test concentration not listed); 1.6% of 350,000 active;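 active = significant combined selectivity score with lowered wild-type GFP, culture density cut under 30%, mutant RFP and density less affected; inactive = any of these conditions unmet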
EWS-Fli inh: EWS/Fli-driven NR0B1 reporter inhibitors, primary screen, A673 cells, NR0B1 luciferase, luminescence, MLPCN library; viability-normalised; inhibition, % at 12.6 µM; 0.67% of 350,000 active;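 active = mean inhibition of at least 50% after viability correction, with every replicate also passing that limit; inconclusive = mean reaches 50% but only one of two replicates passes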;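 note: firefly luciferase signal divided by Alamar Blue viability fluorescence both relative to DMSO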
SIRT5 inh: SIRT5 desuccinylase inhibitors, primary screen, biochemical, fluorescence imaging, single point, set 5; NAD-dependent protein deacylase sirtuin-5, mitochondrial (Homo sapiens), Q9NXA8; Purified SirT5, succinyl-peptide AMC, trypsin-coupled fluorescence; inhibition, % at 15 µM; 1.1% of 330,000 active; AID 652115, 2013; in the data active = inhibition above about 15%; inconclusive = no clear call, values can overlap the other calls
Target sequence (Q9NXA8 whole entry, looked up): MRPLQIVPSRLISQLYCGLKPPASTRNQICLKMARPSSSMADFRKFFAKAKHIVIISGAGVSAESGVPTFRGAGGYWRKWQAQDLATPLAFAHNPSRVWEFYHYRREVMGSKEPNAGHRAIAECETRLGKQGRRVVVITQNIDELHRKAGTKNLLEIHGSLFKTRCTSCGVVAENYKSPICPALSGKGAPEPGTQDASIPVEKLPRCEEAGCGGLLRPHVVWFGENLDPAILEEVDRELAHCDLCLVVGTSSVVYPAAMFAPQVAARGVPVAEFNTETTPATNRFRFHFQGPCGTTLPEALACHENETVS
PGC1a acetyl inh: inhibitors of PGC1a acetylation signal, primary screen, cell-based, U2OS, AlphaScreen, inhibitor mode; AlphaScreen anti-acetyl-lysine; with virally co-expressed GCN5 acetyltransferase; inhibition, % at 15.6 µM; 0.17% of 350,000 active;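 active = every replicate shows inhibition of at least 40%; inconclusive = mean inhibition at least 40% but some replicate below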;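 note: 0% = neutral control wells and 100% = positive control wells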
HepG2 tox: cytotoxicity in HepG2 cells, dose response, cytotoxicity control, cell-based, CellTiter-Glo luminescence, cherry-pick, set 4; shares compounds with rRNA inh HTS; HepG2 viability, ATP luminescence, 72 h; activity change, negative = cytotoxicity, unspecified at 26 µM; 30 tested, under 10 active; AID 743480, 2014;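 active = compounds whose fitted half-maximal signal-loss concentration is at most twice their highest valid dose; inconclusive = flat curve with 30 to 70% signal loss, or poor fit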
AID977621: growth inhibition of wild-type GFP E. coli, dose response, H69 mutant RFP, cherry-pick; 1,900 tested, under 10 active; AID 977621, 2014; activity change, negative = inhibition at 50 µM; E. coli wild-type GFP strain growth, fluorescence, 24 h; shares compounds with rRNA inh HTS;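 active = Wild-type ribosome reporter drop at least double the humanized mutant ribosome reporter drop, growth loss under a set limit; inconclusive = no clear call, values can overlap the other calls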;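 note: wild-type GFP and H69 mutant RFP strains grown together 50/50 in each well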
AID977628: E. coli growth inhibition, wild-type GFP versus h24 humanized RFP strain, dose response, h24 mutant RFP vs wild-type GFP, cherry-pick; shares compounds with rRNA inh HTS; E. coli WT GFP strain growth, fluorescence, 24 h; activity change, negative = inhibition at 50 µM; 1,900 tested, under 10 active;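 active = compound lowering the normal-ribosome reporter at least twice as much as the humanized-ribosome reporter, growth loss under a set limit; inconclusive = no clear call, values can overlap the other calls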;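 note: wild-type GFP and h24 humanized RFP strains co-cultured 1 to 1 per well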
Active calls of the source: *; u = inconclusive; x = no result given; ! = not active in a repeat; [ ] = remark or other dose. This is a sample that favours compounds with a hit; in the whole collection about 3.4% have one here.

SMILES | LGR2 antag | PAX8 inh HTS | rRNA inh HTS | EWS-Fli inh | SIRT5 inh | PGC1a acetyl inh | AID977621 | AID977628 | others
COc1ccc(CNc2cccc3[nH]c(C(F)(F)F)nc23)cc1 | -13 | 17 | 4 | -12 | -6 | -12 | x | x
O=C(N[C@@H]1CC[C@H](CCNS(=O)(=O)c2ccc(F)cc2)O[C@H]1CO)c1cnccn1 | 6 | -3 | 6 | 3 | -2 | 6 | x | x
Cc1cccc(-c2ccc([C@H]3[C@@H](CO)N4CCCCN(S(=O)(=O)c5ccccc5C)C[C@@H]34)cc2)c1 | 17 | -39 | 2 | -6 | 1 | -1 | -3.9 | -3
O=C(/C=C/c1cccs1)Nc1ccc([N+](=O)[O-])cc1 | -84 | -90 | x | x | x | -17 | x | x
COC(=O)c1ccc(OS(=O)(=O)c2ccc(NC(C)=O)cc2)cc1 | -9 | 0 | -21* | 8 | 0 | x | x | u
Cn1c(=O)[nH]c(=O)c2c1nc(N1CCNCC1)n2Cc1ccccc1 | -4 | -20 | 19 | 18 | -5 | -5 | x | x
CCOC(=O)c1csc(NC(=O)CC2CCCC2)n1 | 1 | -45 | -20* | 4 | x | -1 | -20 | x
Cc1cc(C)c(C#N)c(N2CCN(c3ccccc3)CC2)n1 | 10 | 19 | -26* | 5 | -4 | 49* | x | x | HepG2 tox=23[12 µM]
CN1N=C2c3ccccc3CCC2C1c1ccc(F)cc1 (centres undefined) | -73 | 0 | -16* | -71 | -4 | 8 | -9.4 | u
CC1(C(=O)NS(=O)(=O)c2cccs2)CCN1C(=O)C1(c2ccc(Cl)cc2)CCC1 (centres undefined) | -5 | 19 | -33* | 15 | -2 | 4 | -22 | x
C/C=C/c1cnc2c(c1)C(=O)N([C@H](C)CO)C[C@@H](C)[C@@H](CN(C)C(=O)C1CC1)O2 | 2 | x | -1 | -18 | x | 6 | x | x
CCOc1ccccc1NC(=O)c1ccc2[nH]c(C)c(C)c2c1 | -19 | -65 | 4 | -77 | -2 | 7 | x | x
C=CCn1c(C)cc(C(=O)COC(=O)CNC(=O)c2ccccc2)c1C | 47 | -16 | -24* | 5 | -9 | x | -7.8 | x
Cc1ccc(S(=O)(=O)Nc2ccc3c(c2)C(=O)N([C@H](C)CO)C[C@H](C)[C@H](CN(C)S(=O)(=O)c2ccccc2)OCCCC[C@@H](C)O3)cc1 | -2 | 2 | 3 | 6 | 15 | 6 | x | x
Clc1cccc(OCc2nc(-c3ccncc3)n[nH]2)c1 | 12 | 20 | -22* | 0 | 0 | x | -1.1 | x
Cc1cc(C)c(OCCNC(=O)c2ccccc2Sc2ccccc2C#N)c(C)c1 | 9 | 13 | -25* | 13 | -6 | -6 | x | x | HepG2 tox=21
C[C@@H]1CN([C@H](C)CO)C(=O)c2cccc(NC(=O)Nc3ccc(F)cc3)c2O[C@@H]1CN(C)S(=O)(=O)c1cn(C)cn1 | 0 | -10 | -3 | -1 | x | -13 | x | x
C/C(=C\CNc1ncnc2nc[nH]c12)CO | -8 | x | 8 | 2 | -1 | -10 | x | x
Nc1nc(-c2cc(-c3ccccc3)no2)cs1 | -112 | -128 | -19* | -13 | -3 | -7 | -5.6 | u
COc1cc(/C=C/C(=O)OCC(=O)NCC2CCCO2)ccc1OCC#N (centres undefined) | 14 | -7 | x | x | x | x | x | x
CC(C)C[C@@H]1COc2cc(NCCO)ccc2S(=O)(=O)N1 | 15 | -3 | 1 | -3 | -7 | x | x | x
O=C(C1CCOCC1)N1CC(=O)N2[C@@H](CO)[C@H](c3ccc(/C=C/c4ccccc4)cc3)[C@@H]2C1 | -9 | -12 | 4 | -5 | 0 | 5 | x | x
c1cncc(-c2nc3cc4ccccc4cc3[nH]2)c1 | -24 | x | -26* | -100 | -3 | -2 | -3.1 | x
O=C(C[C@H]1C[C@H]2c3cc(NS(=O)(=O)c4ccccc4)ccc3O[C@H]2[C@@H](CO)O1)NCC1CC1 | -13 | 14 | -1 | -4 | 0 | -1 | x | x
O=C(C[C@@H]1CC[C@@H]2[C@H](COC[C@@H](O)CN2CC2CCCC2)O1)NCc1ccc(Cl)cc1 | -23 | x | -2 | -1 | -3 | x | x | x
SMILES | LGR2 antag | PAX8 inh HTS | rRNA inh HTS | EWS-Fli inh | SIRT5 inh | PGC1a acetyl inh | AID977621 | AID977628 | others
CCn1c(COc2ccccc2)nnc1SCC(=O)C(C)(C)C | x | x | x | x | x | -2 | x | x
CCCC(=O)Nc1sc2c(c1C(=O)Nc1ccccn1)CCCC2 | x | -1 | -30* | 9 | 2 | -10 | -18 | -16
CC(C)C[C@@H]1NC(=O)[C@H]2C[C@@H](C(=O)NCc3ccc(F)cc3)[C@@H](c3cccc(OCCO)c3)N2C1=O | x | x | x | -2 | -1 | 1 | x | x
COc1cccc(NC(=O)N[C@@H]2C=C[C@@H](CC(=O)N3CCN(C)CC3)O[C@@H]2CO)c1 | -6 | x | 1 | 5 | 1 | x | x | x
Cc1ccc([N+](=O)[O-])c(OCCn2cnc3ccccc32)c1 | -7 | 5 | -20* | 10 | 1 | 5 | -2.8 | -6.6
COc1ccc(NC(=O)CSc2n[nH]c(-c3ccncc3)n2)c([N+](=O)[O-])c1 | 5 | -4 | -18* | x | -3 | -2 | u | -4.8
O=C(C[C@H]1C[C@H]2c3cc(NC(=O)c4cccnc4)ccc3O[C@H]2[C@H](CO)O1)NCc1ccncc1 | 2 | x | 2 | -3 | -1 | 1 | x | x
Cc1ccc(NC(=S)Nc2ccc3cn[nH]c3c2)cc1C | -6 | -28 | x | x | x | x | x | x
Cc1cccc(NC(=S)NCCN2CCOCC2)c1 | -6 | -19 | x | -10 | 3 | x | x | x

Assay outcomes from PubChem BioAssay.
